Hit rate of the full screen: of about 1,300 compounds, about 240 (18%) were called active. Not shown: some 8% with an inconclusive outcome. Not all results are given here. Potency and affinity values are given separately. Unmarked numbers belong to inactive results. No rule for the calls is given here.
assay: toxicity to human hepatoma HepG2 cells – cell-based, cherry-picked samples, cytotoxicity control, dose response (AID 1159577); details: HepG2 cytotoxicity counterscreen, plate reader; series mostly up to 19.5 µM; activity change, negative = cytotoxicity: at the top concentration;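 also: 0% = neutral control wells and -100% = positive control wells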

Row | Structure (SMILES) | activity change, negative = cytotoxicity
1 | COc1ccc(NC(=O)N(C)C[C@@H]2Oc3cc(-c4ccc(C)cc4)ccc3S(=O)(=O)N([C@@H](C)CO)C[C@@H]2C)cc1 | -13.5%
2 | COc1ccc(C#Cc2ccc3c(c2)[C@H]2[C@H](CCN2C(=O)C2CCC2)[C@H](CO)N3)cc1 | -4.14% [at 21 µM]
3 | OC[C@@H]1CC[C@@H]2O[C@H](CCc3ccc(C#CCc4ccccc4)cc3)[C@H](n3cc(-c4ccccc4)nn3)C[C@@H]2O1 | -19.3%
4 | C[C@@H]1CN([C@H](C)CO)C(=O)c2cccc(NC(=O)Nc3cccc4ccccc34)c2O[C@H]1CN(C)C(=O)NC1CCCCC1 | 16.1%
5 | CCCNC(=O)N1CC(=O)N2[C@@H](CO)[C@@H](c3ccc(C#Cc4cccc(OC)c4)cc3)[C@@H]2C1 | 4.91%
6 | COc1cccc(S(=O)(=O)N(C)C[C@@H]2Oc3ncc(C#Cc4ccc(OC)c(OC)c4)cc3C(=O)N([C@H](C)CO)C[C@@H]2C)c1 | 29.1%
7 | COc1ccc(NC(=O)N(C)C[C@H]2OCc3ccccc3-c3c(n(C)c4ccccc34)C(=O)N([C@@H](C)CO)C[C@H]2C)c(OC)c1 | 7.72% [at 21 µM]
8 | C[C@@H]1CN([C@@H](C)CO)C(=O)c2cccc(NC(=O)C3CC3)c2O[C@@H]1CN(C)C(=O)Nc1ccc(C(F)(F)F)cc1 | -20%
9 | COc1cccc(NC(=O)N2[C@H](CO)[C@@H](c3ccccc3)[C@H]2CNCC(C)C)c1 | -10.2%
10 | O=S(=O)(c1ccccc1)N1C[C@@H]2N[C@H](C1)C2c1ccc(-c2ccc(F)cc2)cc1 (some centres undefined) | -31.9%
11 | CC=Cc1ccc2n(c1=O)C[C@@H]1[C@@H](CO)[C@H](C(=O)N3CCC(Cc4ccccc4)CC3)N(CCC)[C@H]21 (mixture of isomers) | -14.5%
12 | C[C@@H]1CN([C@H](C)CO)C(=O)c2cc(NC(=O)Nc3ccc(C(F)(F)F)cc3)ccc2O[C@H]1CN(C)C(=O)Nc1cccc2ccccc12 | 10.9%
13 | C[C@H](CO)N1C[C@H](C)[C@H](CN(C)Cc2ccc(Oc3ccccc3)cc2)Oc2ccc(NS(=O)(=O)c3ccc(Cl)cc3)cc2CC1=O | -10.2% [at 21 µM]
14 | C[C@H](CO)N1C[C@H](C)[C@@H](CN(C)Cc2ccc(Oc3ccccc3)cc2)Oc2ccc(NS(=O)(=O)c3cn(C)cn3)cc2CC1=O | 8.5%
15 | C[C@H](CO)N1C[C@H](C)[C@@H](CN(C)C(=O)Nc2cccc3ccccc23)Oc2ccc(NC(=O)Nc3cccc4ccccc34)cc2CC1=O | 27.7%
16 | C[C@H]1CN([C@@H](C)CO)C(=O)c2cc(NC(=O)Nc3cccc4ccccc34)ccc2O[C@@H]1CN(C)Cc1ccc(Oc2ccccc2)cc1 | -10.6% [at 21 µM]
17 | CO[C@H]1CN(C)C(=O)c2cc(NC(=O)C3CC3)ccc2OC[C@@H](C)N(Cc2cc(F)ccc2F)C[C@H]1C | 30.6%
18 | O=S(=O)(c1ccccc1)N1CC[C@@H]2[C@H](CO)Nc3ccc(C#CC4CCCCC4)cc3[C@@H]21 | -12.5% [at 23.5 µM]
19 | COc1ccc2c3c(n(C)c2c1)[C@@H](CO)N(C(=O)C1CCC1)CC31CN(C(=O)Nc2cccc(F)c2)C1 | -35.6%
20 | COc1cccc(-c2ccc3c(c2)[C@H]2[C@H](CCN2C(=O)C2CCCC2)[C@@H](CO)N3)c1 | -10.3%
21 | COCC#Cc1ccc([C@@H]2[C@H](CO)N3CCCCN(S(=O)(=O)c4ccc(OC)cc4)C[C@@H]23)cc1 | 2.6%
22 | CCC(=O)N1CC2(C1)CN(Cc1cc(F)ccc1F)[C@@H](CO)c1[nH]c3cc(OC)ccc3c12 | -3.61%

Row | Structure (SMILES) | activity change, negative = cytotoxicity
23 | OC[C@@H]1CC[C@@H]2O[C@H](CCc3ccc(-c4ccc(F)cc4)cc3)[C@H](n3cc(C4CC4)nn3)C[C@@H]2O1 | -5.35%
24 | CC(C)(C)[S@](=O)N1Cc2cc(C(=O)NCCN3CCCC3)nc(-c3cccc(-c4ccc(C#N)cc4)c3)c2[C@@H]1CCO | -4.11% [at 21 µM]
25 | CCc1csc(N2[C@H](C#N)[C@H](c3ccccc3-c3ccc(F)cc3)[C@H]2CO)n1 | -13.9%
26 | C/C=C/c1ccc([C@H]2[C@@H](CO)N(CC3CCCCC3)[C@@H]2CNC(C)C)cc1 | -4.8% [at 21 µM]
27 | C/C=C/c1ccc([C@H]2[C@@H](C#N)N(C(=O)NC3CCCC3)[C@@H]2CO)cc1 | -18.6% [at 21 µM]
28 | C/C=C/c1ccccc1[C@@H]1[C@@H](CO)N(S(=O)(=O)c2cccc(F)c2)[C@H]1C#N | -0.51% [at 21 µM]
29 | C/C=C/c1ccc([C@H]2[C@@H](CO)N(C(=O)CC)[C@@H]2CNCC2CCCCC2)cc1 | -6.29% [at 21 µM]
30 | C/C=C/c1ccc([C@H]2[C@@H](CO)N(CC3CCCC3)[C@@H]2CNC(=O)NC(C)C)cc1 | 7.86% [at 21 µM]
31 | C[C@@H]1CN([C@@H](C)CO)C(=O)c2cccc(NC(=O)Nc3ccccc3)c2O[C@@H]1CN(C)C(=O)Nc1ccc(F)cc1 | 11.6%
32 | COc1ccc2c3c(n(C)c2c1)[C@@H](CO)N(C(=O)c1ccc(F)cc1)CC31CN(CC2CCOCC2)C1 | -6.16%
33 | CCCN1C[C@@H](C)[C@H](OC)CN(C)C(=O)c2ccc(NC(=O)c3cccc(F)c3)cc2OC[C@H]1C | 9.31%
34 | COc1ccc2c3c(n(C)c2c1)[C@H](CO)N(Cc1ccccc1F)CC31CCN(CC2CC2)CC1 | -24.4%
35 | CCC(=O)N1CCC2(CC1)CN(Cc1cccc(Cl)c1)[C@H](CO)c1c2c2ccc(OC)cc2n1C | -4.12%
36 | COc1ccc2c3c(n(C)c2c1)[C@H](CO)N(C(=O)c1ccccc1)CC31CCN(C(=O)c2ccccc2)CC1 | 28.5%
37 | COc1ccc2c3c(n(C)c2c1)[C@@H](CO)N(Cc1ccc(Cl)cc1)CC31CCN(CC2CC2)CC1 | -10.4%
38 | COc1ccc2c3c(n(C)c2c1)[C@@H](CO)N(C(=O)c1ccccc1)CC31CCN(C(=O)c2ccccc2)CC1 | 6.24%
39 | COc1ccc2c3c(n(C)c2c1)[C@H](CO)N(Cc1ccncc1)CC31CCN(C(=O)Cc2ccncc2)CC1 | 9.18% [at 18 µM]
40 | COc1ccc2c3c(n(C)c2c1)[C@@H](CO)N(Cc1ccccc1F)CC31CCN(CC2CC2)CC1 | -22.2%
41 | COc1ccc2c3c(n(C)c2c1)[C@@H](CO)N(CC1CCCCC1)CC31CCN(Cc2nccs2)CC1 | 9.04%
42 | COc1ccc(-c2ccccc2[C@H]2[C@@H](CO)N(C(=O)C3CCOCC3)[C@H]2C#N)cc1 | 10.6%
43 | COc1ccc2c3c(n(C)c2c1)[C@H](CO)N(Cc1cccnc1)CC31CN(C(=O)NC(C)C)C1 | -0.752%
44 | CC(C)(C)[S@](=O)N1Cc2cc(C(=O)NCCN3CCCCC3)nc(-c3cccc(-c4cccc(C#N)c4)c3)c2[C@@H]1CCO | 2.26%
